# According to the supplement of paper PMC10477191:
# ± gives the standard deviation of the averaged measurements.
# Tested on: Drosophila ezoana antennal basiconic sensillum ab1
# Assay: odor-evoked OSN spike response (post minus pre-stimulus); higher = stronger neuronal excitation
# Details: odor dilution: 10^-4
# In short: (§1)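 The response is the change in spike frequency between pre-stimulus and post-stimulus windows, averaged over replicate sensilla. Both windows lasted 1 second, and spikes were counted with Auto Spike software. Single sensillum recordings used a tungsten electrode at the base of antennal basiconic sensilla on restrained adult flies, with up to 3 sensilla per fly, and odorant at 10^−4 in mineral oil or DMSO (10 µl on filter paper) was delivered as a 500 ms pulse into a charcoal-filtered, humidified 1.5 l min^−1 air stream.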
row,SMILES,odor-evoked OSN spike response [spikes/s]
1,CCOC(C)=O [Ethyl acetate],56.4 ± 35
2,COC(=O)c1ccccc1O [Methyl salicylate],52.1 ± 33
3,CCCCCOC(C)=O [pentyl acetate],62.6 ± 43
4,CCCC(=O)CC [3-hexanone],59.3 ± 31
5,CCOC(=O)C(C)O (stereo unspecified) [Ethyl lactate],70.3 ± 53
6,"CC(O)C(C)O (stereo unspecified) [2,3-Butanediol]",68.2 ± 35
7,CC(=O)C(C)O (stereo unspecified) [acetoin],79.9 ± 48

# Tested on: Drosophila ezoana antennal basiconic sensillum ab2
# Assay: as above
# Details: odor dilution: 10^-4
# In short: as §1
row,SMILES,odor-evoked OSN spike response [spikes/s]
1,CCOC(=O)c1ccccc1 [ethyl benzoate],69.5 ± 30
2,CC(C)OC(=O)c1ccccc1 [isopropyl benzoate],91.2 ± 45
3,COC(=O)c1ccccc1 [methyl benzoate],55.9 ± 36
4,CCCC(=O)OCc1ccccc1 [benzyl butyrate],43.7 ± 32
5,CCCCCCCC/C=C\CCCCCCCC(=O)O [Oleic acid],43.9 ± 26
6,CCOC(=O)CC(C)O (stereo unspecified) [Ethyl-3-hydroxybutyrate],60.9 ± 32
7,C/C=C/C(=O)OCC [Ethyl crotonate],61.5 ± 39

# Tested on: Drosophila ezoana antennal basiconic sensillum ab3
# Assay: as above
# Details: odor dilution: 10^-4
# In short: as §1
row,SMILES,odor-evoked OSN spike response [spikes/s]
1,CCCOC(C)=O [propyl acetate],50 ± 27
2,CCOC(C)=O [Ethyl acetate],60.2 ± 27
3,CCCCCC(C)=O [2-heptanone],64.7 ± 28
4,CCOC(=O)c1ccccc1 [ethyl benzoate],64 ± 27
5,CC(C)OC(=O)c1ccccc1 [isopropyl benzoate],54.9 ± 29
6,CCCCCC(=O)OCC [ethyl hexanoate],141 ± 28
7,COC(=O)c1ccccc1O [Methyl salicylate],64.8 ± 22
8,CCCCCCCC(C)O (stereo unspecified) [2-nonanol],55 ± 26
9,CC(C)=CCCC(C)=CC=O (mixture of isomers) [citral],52.2 ± 25
10,CCCCC(C)=O [2-hexanone],52.9 ± 26
11,CCCCCCO [1-hexanol],53 ± 23
12,CCCCCOC(C)=O [pentyl acetate],120 ± 29
13,CCCC(=O)CC [3-hexanone],52 ± 27
14,CCCCCCOC(C)=O [Hexyl acetate],121 ± 33
15,CCOC(=O)CC(C)O (stereo unspecified) [Ethyl-3-hydroxybutyrate],133 ± 55
16,CCCCC(C)O (stereo unspecified) [2-hexanol],55 ± 32
17,CCCCCCCC(C)=O [2-nonanone],57.8 ± 38
18,CCc1ccc(O)c(OC)c1 [4-Ethylguaiacol],57.6 ± 32
19,CC(=O)OCCC(C)C [Isopentyl acetate],55.5 ± 29
20,CCOC(=O)C(C)O (stereo unspecified) [Ethyl lactate],129 ± 36
21,"CC(O)C(C)O (stereo unspecified) [2,3-Butanediol]",51.5 ± 25
22,CC(=O)C(C)O (stereo unspecified) [acetoin],135 ± 51

# Tested on: Drosophila ezoana antennal basiconic sensillum ab8
# Assay: as above
# Details: odor dilution: 10^-4
# In short: as §1
row,SMILES,odor-evoked OSN spike response [spikes/s]
1,CCCOC(C)=O [propyl acetate],51 ± 32
2,CCCCCC(C)=O [2-heptanone],54.2 ± 25
3,C=CC(O)CCCCC (stereo unspecified) [1-octen-3-ol],118 ± 51
4,CC(=O)c1ccccc1 [Acetophenone],71.8 ± 25
5,CCCCCC(=O)OCC [ethyl hexanoate],77.2 ± 32
6,CCCC(O)CC (stereo unspecified) [3-hexanol],52.3 ± 27
7,CCC(=O)OCCC(C)C [Isopentyl propionate],79 ± 39
8,CCCCCCO [1-hexanol],176 ± 44
9,CCCCCOC(C)=O [pentyl acetate],122 ± 45
10,CCCCCCOC(C)=O [Hexyl acetate],88.7 ± 39
11,CC(C)CCO [Isopentyl alcohol],65.8 ± 25
12,CCOC(=O)CC(C)O (stereo unspecified) [Ethyl-3-hydroxybutyrate],108 ± 45
13,CC(=O)OCCC(C)C [Isopentyl acetate],73.6 ± 38
14,CCOC(=O)C(C)O (stereo unspecified) [Ethyl lactate],51.4 ± 27
15,OCCc1ccccc1 [2-phenylethanol],63.9 ± 26

# Tested on: Drosophila ezoana antennal basiconic sensillum ab9
# Assay: as above
# Details: odor dilution: 10^-4
# In short: as §1
row,SMILES,odor-evoked OSN spike response [spikes/s]
1,CCCOC(C)=O [propyl acetate],60.9 ± 37
2,C=CC(O)CCCCC (stereo unspecified) [1-octen-3-ol],50.6 ± 26
3,CCOC(=O)c1ccccc1 [ethyl benzoate],105 ± 28
4,CC(C)OC(=O)c1ccccc1 [isopropyl benzoate],58.6 ± 20
5,CC(=O)c1ccccc1 [Acetophenone],68.3 ± 26
6,CCCCCC(=O)OCC [ethyl hexanoate],56.8 ± 31
7,COC(=O)c1ccccc1 [methyl benzoate],125 ± 48
8,CCCC(=O)OCc1ccccc1 [benzyl butyrate],56.9 ± 30
9,CC(C)=CCCC(C)=CC=O (mixture of isomers) [citral],55.8 ± 30
10,CCC(=O)OCCC(C)C [Isopentyl propionate],66.7 ± 31
11,CCCCCOC(C)=O [pentyl acetate],67.9 ± 29
12,CCCC(=O)CC [3-hexanone],51.3 ± 35
13,CCOC(=O)CC(C)O (stereo unspecified) [Ethyl-3-hydroxybutyrate],59.2 ± 23
14,COc1ccccc1O [guaiacol],50.8 ± 26
15,CC(=O)OCCC(C)C [Isopentyl acetate],56.7 ± 36
16,CCOC(=O)C(C)O (stereo unspecified) [Ethyl lactate],66.3 ± 26
17,C/C=C/C(=O)OCC [Ethyl crotonate],50.1 ± 30
18,CC(=O)C(C)O (stereo unspecified) [acetoin],57.3 ± 30

# Tested on: Drosophila virilis antennal basiconic sensillum AB1
# Assay: as above
# Details: odor dilution: 10^-4
# In short: as §1
row,SMILES,odor-evoked OSN spike response [spikes/s]
1,CCOC(C)=O [Ethyl acetate],69.2 ± 27
2,COC(=O)c1ccccc1O [Methyl salicylate],49 ± 22
3,CCCC(=O)CC [3-hexanone],76 ± 7.4
4,CCOC(=O)CC(C)O (stereo unspecified) [Ethyl-3-hydroxybutyrate],70.5 ± 24
5,CCOC(=O)C(C)O (stereo unspecified) [Ethyl lactate],128 ± 32
6,"CC(O)C(C)O (stereo unspecified) [2,3-Butanediol]",71.5 ± 10
7,CC(=O)C(C)O (stereo unspecified) [acetoin],82.8 ± 39
